The text below walks through data of PubChem BioAssay.

SMILES strings stand for the structures. Active and inactive are the calls of the source.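 How the source made its calls: active means compounds whose cell count with miR-34 switched on is under 0.7 times the count with it off; inactive means the rest.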

A short description of the experiment: viability loss with induced miR-34 in A549 – imaging, A549 dox-inducible miR-34, nuclei and caspase counts, primary screen (AID 1347080). Further: test concentration not given here. To be noted: A549 miR-34 inducible, Hoechst nuclei count, 48 h; hits give low values; cell number ratio, induced over uninduced.
As to `CCCCC/C=C\C/C=C\C/C=C\C/C=C\CCCC(=O)NCc1ccoc1`, the fold change was 0.985 (inactive).

On to `CCCCCCCCCCCCCCCCSP(=O)([O-])OCC[N+](C)(C)C`, for which the fold change was 0.933 (inactive). For `CCCCCCCC/C=C\CCCCCCCC(=O)N[C@H](C)CO` the value was 0.925 (inactive); for `CCCCC/C=C\C/C=C\C/C=C\C/C=C\CCCC(=O)NCCCl`, 1.01 (inactive); for `c1cc2ccc(N3CCNCC3)cc2cn1`, 0.985 (inactive).

`CCN1C[C@@]2(COC)C3[C@@H](OC)[C@H]4[C@H]1C3([C@@H]1C[C@@]3(O)[C@H](OC(=O)c5ccccc5)[C@@H]1[C@]4(OC(C)=O)[C@@H](O)[C@@H]3OC)[C@H](OC)C[C@H]2O`: the fold change was 0.989 (inactive).

Regarding `CCCCC/C=C\C/C=C\C/C=C\C/C=C\CCCC(=O)NC[C@H](C)O`, the fold change was 0.983 (inactive). Consider `C=C(C)[C@@H]1CCC(C)=C[C@H]1c1c(O)cc(O)cc1CCCCC`, for which the fold change is 0.914 (inactive).

For `COc1ccc(/C=C/C(=O)CC(=O)/C=C/c2ccc(OC)c(OC)c2)cc1OC`, the fold change was 0.864 (inactive). Consider `c1cc2cc(N3CCNCC3)ccc2cn1`, for which the fold change was 0.956 (inactive). For `O=C(NCCN1CCC2(CC1)C(=O)NCN2c1ccccc1)c1ccc2ccccc2c1` the value was 0.966 (inactive).

As to `c1cc(N2CCNCC2)c2cc[nH]c2c1`, the fold change is 0.865 (inactive). Take `CCCCC/C=C\C/C=C\C/C=C\C/C=C\CCCC(=O)NCCS(=O)(=O)O`: the fold change is 0.96 (inactive). To `COc1ccc2cc(C(C#N)OC(=O)OCC3OC3c3ccccc3)ccc2c1` (stereo not given) belongs 0.914 (inactive); to `c1cc(N2CCNCC2)c2cnccc2c1`, 0.965 (inactive).
